Inconclusive results are not listed. Unmarked numbers belong to inactive results. The source made the active and inactive calls. The call rests on the fitted dose curve; in most records, active means well fitted inhibition curve with a large enough effect; inconclusive means small, poorly fitted or top-dose-only effect; inactive means no such curve, though single readings can be large or run the other way.
Potency means the concentration at half of the fitted maximal effect.

The assay can be described thus: S16 Schwann cell PMP22 intronic element firefly luciferase assay (AID 624032). Further: nearly all actives have a fitted effect of over 30% in size. The settings on record: S16 rat Schwann cells, PMP22 element FLuc, 24 h; series mostly up to 57.5 µM; activity change, negative = inhibition: at the top concentration. From the text:
Charcot-Marie-Tooth-Association [CMTA]
National Center for Advancing Translational Sciences [NCATS]
Charcot-Marie-Tooth (CMT) disease was first characterized by Jean-Martin Charcot and Pierre Marie in France and, independently, by Howard Henry Tooth in England in 1886. CMT is one of the most common inherited neurological diseases, affecting approximately 1 in 2,500 Americans. […] The most prevalent type of CMT is known as CMT1A and caused by a duplication of the PMP22 gene which leads to over-expression of this protein. PMP22 is a glycosylated intrinsic membrane protein accounting for 2-5% of the myelin protein content, and its over-expression results in demyelination and subsequently axonal loss.
A pair of cellular transcription-based assays was developed in the S16 rat Schwann cell lines (Hai, M., et al., 2002) stably transfected with orthogonal reporters - firefly luciferase (Fluc) and beta-lactamase (beta-Lac) - whose expression is driven by an intronic regulatory element of the PMP22 gene (Jones, E.A., et al., 2011) to recapitulate endogenous expression of PMP22. The current assay employs Fluc to report on PMP22 expression. A comprehensive library of approved drugs, the NCGC Pharmaceutical Collection (Huang, R., et al., 2011), was screened in the cross-validating platform of the orthogonal reporter assays to identify drug modulators inhibitory towards PMP22 expression.
A set of counter-screens was devised to address non-specific activity of the library. An ATP-dependent CellTiter-Glo assay (developed by Promega Corp) was utilized to control cell viability. In addition, biochemical Fluc enzyme assay was performed to assess direct inhibition of the Fluc enzymatic activity.
Hai, M., Muja, N., DeVries, G.H., Quarles, R.H. and Patel, P.I. Comparative analysis of Schwann cell lines as model systems for myelin gene transcription studies. J Neurosci Res, 2002. 69(4): pp 497-508
Huang, R., Southall, N., Wang, Y., Yasgar A., Shinn P., Jadhav, A. , Nguyen, D.-T. and Austin, C.P., The NCGC pharmaceutical collection: a comprehensive resource of clinically approved drugs enabling repurposing and chemical genomics. Sci Transl Med, 2011. 3(80): p. 80ps16.
S16 Schwann cell PMP22 intronic element firefly luciferase assay
The FLuc-expressing S16 cells were seeded in white solid 1536-well plates at between 500-750 cells/4uL in DMEM medium containing 10% FBS, w/o phenol red. After overnight incubation at 37 degree Celsius/5% C02, 23 nL of compounds or DMSO were delivered to each well using a pin tool, followed by 24h-incubation at 37 degree Celsius/5% C02. Then 4 uL ONE-Glo luminescent substrate mix (Promega) was added to each well. Luminescence was measured on a ViewLux plate reader (Perkin Elmer). The % activity was determined by normalizing to the average readings of PTC124 (a positive control) - treated cells relative to DMSO-treated cells (0% Activity). The concentration-effect curves were then classified based on curve quality (r2), response magnitude and degree of measured activity.
On to `Cc1cc(O)c(C(C)C)cc1Cl`, for which the “activity change, negative = inhibition” value is 21.9%.
As for `c1ccc(CNCCNCc2ccccc2)cc1`, the “activity change, negative = inhibition” value was 3.05%.
With `CO/N=C1\CN(c2nc3c(cc2F)c(=O)c(C(=O)O)cn3C2CC2)CC1CN` (stereo not given), the “activity change, negative = inhibition” value is 6.47%.
Consider `CCCCc1nc(Cl)c(CO)n1Cc1ccc(-c2ccccc2-c2nn[nH]n2)cc1`, for which the “activity change, negative = inhibition” value is -10.1%.
Regarding `NCCCC[C@H](N[C@@H](CCc1ccccc1)C(=O)O)C(=O)N1CCC[C@H]1C(=O)O`, the “activity change, negative = inhibition” value was 6.24% [at 25.7 µM].
For `CCCCC(CC)CN=C(N)NC(N)=NCCCCCCN=C(N)NC(N)=NCC(CC)CCCC` (stereo not given), the Potency is 25.6 µM (active).
For `Cc1ncc(CSSCc2cnc(C)c(O)c2CO)c(CO)c1O`, the “activity change, negative = inhibition” value is 2.87%.
With `CC(=O)OCC(=O)NCCCOc1cccc(CN2CCCCC2)c1`, the “activity change, negative = inhibition” value was -2.25%.
On to `CC[N+](CC)(CCNC(=O)C(=O)NCC[N+](CC)(CC)Cc1ccccc1Cl)Cc1ccccc1Cl`, for which the “activity change, negative = inhibition” value is 1.9%.
As for `COc1ccc(CN2CCN(C(c3ccc(F)cc3)c3ccc(F)cc3)CC2)c(OC)c1OC`, the Potency is 10.2 µM (active).
Consider `O=C1CCC(c2ccc(-n3ccnc3)cc2)=NN1`, for which the “activity change, negative = inhibition” value is -4.61%.
The same measure, in the same setting: as for `CCC(C(=O)OCCN(CC)CC)c1ccccc1` (stereo not given), the figure is -1.46%.
In the case of `Oc1c(I)cc(Cl)c2cccnc12`, the Potency is 11.4 µM (active).
Turning to `C[C@@H](CN(C)C)CN1c2ccccc2Sc2ccccc21`, the “activity change, negative = inhibition” value was 0.855% [at 25.7 µM].
On to `CN(C)/N=N/c1nc[nH]c1C(N)=O`, for which the “activity change, negative = inhibition” value was 2.97%.
On to `CN(C)CCCOc1nn(Cc2ccccc2)c2ccccc12`, for which the “activity change, negative = inhibition” value is -3.99% [at 25.7 µM].
Take `O=c1c(-c2ccccc2)c1-c1ccccc1`: the Potency is 3.22 µM (active).
On to `O=C(COc1ccc(Cl)cc1)N1CCN(Cc2ccc3c(c2)OCO3)CC1`, for which the “activity change, negative = inhibition” value was 1.77%.
Still for that read-out and setting: as for `N[C@@H](Cc1cnc[nH]1)C(=O)O`, the figure is 8.6%.
Regarding `CC(C)=CCC1C(=O)N(c2ccccc2)N(c2ccccc2)C1=O`, the “activity change, negative = inhibition” value is -23.9%.
With `O=C(N/N=C/c1ccccc1O)c1ccncc1`, the “activity change, negative = inhibition” value was -1.12%.
With `CCn1cc(C(=O)O)c(=O)c2cnc(N3CCCC3)nc21`, the “activity change, negative = inhibition” value was 5.91% [at 25.7 µM].
As to `CCOC(=O)c1cccc(N)c1`, the “activity change, negative = inhibition” value was 35.5%.
For the molecule `CNCCC(Oc1ccccc1C)c1ccccc1` (stereo not given), the “activity change, negative = inhibition” value is 11.5%.
For the molecule `CNCCC=C1c2ccccc2CCc2ccccc21`, the Potency was 11.4 µM (active).
Consider `Cc1ccc(C(=O)C(C)CN2CCCCC2)cc1` (stereo not given), for which the “activity change, negative = inhibition” value is 30.5%.
`N[C@H](CO)C(=O)O`: the “activity change, negative = inhibition” value was -3.91%.
In the case of `Cc1cccn2c(=O)c(-c3nnn[nH]3)cnc12`, the “activity change, negative = inhibition” value is -8.15%.
`Cc1c(C(N)=O)cc([N+](=O)[O-])cc1[N+](=O)[O-]`: the “activity change, negative = inhibition” value was 0.736%.
For `CC(C)(Oc1ccc(Cl)cc1)C(=O)O`, the “activity change, negative = inhibition” value was 3.58%.
For the molecule `C[C@H](O)C(=O)Nc1c(I)c(C(=O)NC(CO)CO)c(I)c(C(=O)NC(CO)CO)c1I`, the “activity change, negative = inhibition” value was -7.93% [at 25.7 µM].
Same read-out and setting: as for `CCN(CCCc1ccccc1)CCCc1ccccc1`, the figure is -16.1% [at 25.7 µM].
Take `Cc1c(F)c(N2CCNC(C)C2)cc2c1c(=O)c(C(=O)O)cn2C1CC1` (stereo not given): the “activity change, negative = inhibition” value was 1.56%.
As to `Cc1c(C)n(CCN(C)C)c2ccc(C(=O)OCCN(C)C)cc12`, the Potency is 32.2 µM (active).
With `CCCn1c(=O)[nH]c(=O)c2[nH]cnc21`, the “activity change, negative = inhibition” value is -22.9%.
With `Cc1c(N(C)CS(=O)(=O)O)c(=O)n(-c2ccccc2)n1C`, the “activity change, negative = inhibition” value was 6.84% [at 25.7 µM].
Regarding `Oc1c(Cl)cc(Cl)cc1Sc1cc(Cl)cc(Cl)c1O`, the Potency is 18.1 µM (active).
`NC(CS)C(=O)O` (stereo not given): the “activity change, negative = inhibition” value was 14.3%.
Take `Nc1ccc(C(=O)Nc2ccccc2N)cc1`: the “activity change, negative = inhibition” value was -22.9%.
The same measure, in the same setting: under `CCN(CC)C(=O)N1CCN(C)CC1` stands 0.313% [at 25.7 µM].

These data come from PubChem BioAssay (NCATS).
